# Values joined by “and” are separate entries in the source; they are usually repeats but may differ in a detail not shown here. Equal values may be shown once. Active and inactive are the calls of the source.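 The calls were made as follows, unless noted: active = compound raises insulin release from rat beta cells at 5 mM glucose, no numeric limit stated; inactive = the rest.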
# Legend:
# [1] = stimulators of nuclear beta-catenin in C2C12, primary screen, imaging, WNT3A-conditioned medium, mouse C2C12, NPC library (AID 1117326; in the data active = nuclear beta-catenin stimulation mostly above about 4.2%, no sharp cut-off; inactive = mostly below about 10%); conditions: stronger effect = higher value
# [2] = stimulators of insulin release from INS-1E, primary screen, cell-based, 5 mM glucose, NPC library (AID 1117329); conditions: rat INS-1E insulin secretion, at 10 µM, stronger effect = higher value
# [3] = growth inhibition of GSK3B-pretreated HCT116 cells – cell-based, CellTiter-Glo, 0.2 to 20 µM (AID 1117336;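 active = compounds lowering colon cancer cell viability after pretreatment blocking the GSK3B kinase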); conditions: HCT116 viability after GSK3B inhibitor, at 20 µM, stronger effect = higher value
# [4] = inhibition of endothelial tube formation, primary screen, imaging, VEGF stimulated, CD31 staining, tube area, NPC library (AID 1117340;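 active = compound that reduces growth-factor-driven endothelial tube area in a mixed cell culture, no cutoff stated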); conditions: VEGF-stimulated ADSC/ECFC co-culture, at 10 µM, stronger effect = higher value
# [5] = glucagon-like peptide 1 release enhancers, primary assay, NCI-H716 cell line, NPC library (AID 1117341;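 active = compound raises GLP1 secretion from the human gut endocrine cells, with no numeric limit stated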); conditions: NCI-H716 cells, at 10 µM, stronger effect = higher value
# [6] = HCT116 colon cancer cell growth inhibition, primary screen, CellTiter-Glo luminescence, NPC library (AID 1117342;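 active = compounds that lower survival of HCT116 colon cancer cells in the luminescence readout, no numeric limit stated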); conditions: at 20 µM (top of the series)
# [7] = CellTiter-Glo luminescent readout of SW480 viability loss, NPC library primary (AID 1117343;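 active = compounds that lower viability of the colon cancer cells in the luminescence readout, with no numeric limit stated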); conditions: CellTiter-Glo luminescence; at 20 µM (top of the series)
# [8] = decreased DLD-1 cellular survival, CellTiter-Glo luminescent readout, NPC compound collection, primary HTS (AID 1117346;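 active = compounds that lower survival of DLD-1 colon cancer cells in the luminescence readout, no cutoff given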); conditions: DLD-1 viability, CellTiter-Glo luminescence; at 20 µM (top of the series)
# [9] = target: 6-phosphogluconate dehydrogenase, decarboxylating (Homo sapiens) (UniProt P52209); test: 6PGD enzyme inhibitors, primary screen, biochemical, human, recombinant enzyme, NADPH absorbance (AID 1159550;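 active = at least 20% inhibition of 6-phosphogluconate dehydrogenase activity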); conditions: recombinant 6PGD, NADPH absorbance 341 nm; at 10 µM; stronger effect = higher value
# Sequence of 6-phosphogluconate dehydrogenase, decarboxylating (Homo sapiens) (P52209 whole entry, looked up): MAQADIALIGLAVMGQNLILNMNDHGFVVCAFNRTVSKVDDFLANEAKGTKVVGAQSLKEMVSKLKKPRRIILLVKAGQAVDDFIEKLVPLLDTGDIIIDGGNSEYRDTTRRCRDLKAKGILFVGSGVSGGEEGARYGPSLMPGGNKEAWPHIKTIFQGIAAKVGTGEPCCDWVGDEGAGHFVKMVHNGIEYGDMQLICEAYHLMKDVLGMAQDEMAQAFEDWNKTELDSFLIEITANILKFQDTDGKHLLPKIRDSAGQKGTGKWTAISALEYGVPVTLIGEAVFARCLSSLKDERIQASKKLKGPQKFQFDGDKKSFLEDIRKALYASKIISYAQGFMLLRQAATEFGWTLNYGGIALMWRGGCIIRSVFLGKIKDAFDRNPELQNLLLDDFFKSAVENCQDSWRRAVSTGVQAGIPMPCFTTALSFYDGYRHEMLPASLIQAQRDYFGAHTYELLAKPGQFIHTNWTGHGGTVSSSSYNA
# [10] = differential killing of epithelial or mesenchymal cells, primary screen, imaging, PC-3E GFP, TEM4-18 mCherry, co-culture (AID 1345086;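 active = compounds killing one labelled cell type while sparing the other, by normalised counts and ratio limits, not self-fluorescent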;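 as to all read-outs here: cells exposed to compound for 72 h before imaging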;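 as to red/green cell ratio (normalised): normalised mesenchymal count divided by normalised epithelial count so high means epithelial killing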); conditions: imaging cell counts, at 1 µM; for red/green cell ratio (normalised): actives lie on both sides, counts scaled to control wells, 1 = unselective
# [11] = survival rescue of mitochondrial mutant cells in low glucose, primary screen, MELAS cybrids, Rieske KO mouse fibroblasts, CellTiter-Glo (AID 1508586;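 active = mean z-score across replicates of 1.96 or higher in either the MELAS or the Rieske mutant cell line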;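 also: z relative to plate mean and SD of compound and empty wells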)
# [12] = target: NAD(+) hydrolase SARM1 (Homo sapiens) (UniProt Q6SZW1); test: SARM1 TIR NADase inhibitors, cell lysate, NAD-Glo luminescence (AID 1508614;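 active = compound whose remaining NAD level is above about 45 nM, limit read from the data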;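 also: higher remaining NAD means stronger inhibition of SARM1 NADase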); conditions: SAM-TIR HEK293T lysate NADase, at 1 µM, stronger effect = higher value
# Sequence of NAD(+) hydrolase SARM1 (Homo sapiens) (Q6SZW1 whole entry, looked up, the tested form may be a part): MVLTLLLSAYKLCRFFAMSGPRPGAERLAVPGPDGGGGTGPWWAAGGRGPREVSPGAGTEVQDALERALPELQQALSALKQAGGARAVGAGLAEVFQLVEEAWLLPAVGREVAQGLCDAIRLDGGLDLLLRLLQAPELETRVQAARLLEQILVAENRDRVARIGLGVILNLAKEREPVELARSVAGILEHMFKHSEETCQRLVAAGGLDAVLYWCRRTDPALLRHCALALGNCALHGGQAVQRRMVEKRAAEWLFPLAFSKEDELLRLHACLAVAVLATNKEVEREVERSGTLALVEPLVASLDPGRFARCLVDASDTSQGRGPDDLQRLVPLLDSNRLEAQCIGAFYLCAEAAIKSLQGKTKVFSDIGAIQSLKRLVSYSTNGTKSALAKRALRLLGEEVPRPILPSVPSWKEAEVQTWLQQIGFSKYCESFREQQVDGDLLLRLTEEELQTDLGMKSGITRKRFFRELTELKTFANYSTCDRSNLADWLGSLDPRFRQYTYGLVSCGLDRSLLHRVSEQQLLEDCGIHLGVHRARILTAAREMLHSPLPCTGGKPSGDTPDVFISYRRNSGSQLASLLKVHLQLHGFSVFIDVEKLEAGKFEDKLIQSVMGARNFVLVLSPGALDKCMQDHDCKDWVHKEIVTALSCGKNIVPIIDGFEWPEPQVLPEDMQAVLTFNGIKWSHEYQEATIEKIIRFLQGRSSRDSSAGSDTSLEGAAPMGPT
# [13] = target: Mitogen-activated protein kinase 7 (Homo sapiens) (UniProt Q13164); test: ERK5 transactivation activators in reporter cells, primary screen, cell-based, HTS (AID 1508626;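 active = luciferase signal above three times the same-plate solvent-only control wells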;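 also: luciferase driven by Gal4-ERK5 fusion binding five Gal4 sites before minimal TATA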); conditions: HeLa Gal4-ERK5 transactivation, 18 h, at 5 µM, stronger effect = higher value
# Sequence of Mitogen-activated protein kinase 7 (Homo sapiens) (Q13164 whole entry, looked up, the tested form may be a part): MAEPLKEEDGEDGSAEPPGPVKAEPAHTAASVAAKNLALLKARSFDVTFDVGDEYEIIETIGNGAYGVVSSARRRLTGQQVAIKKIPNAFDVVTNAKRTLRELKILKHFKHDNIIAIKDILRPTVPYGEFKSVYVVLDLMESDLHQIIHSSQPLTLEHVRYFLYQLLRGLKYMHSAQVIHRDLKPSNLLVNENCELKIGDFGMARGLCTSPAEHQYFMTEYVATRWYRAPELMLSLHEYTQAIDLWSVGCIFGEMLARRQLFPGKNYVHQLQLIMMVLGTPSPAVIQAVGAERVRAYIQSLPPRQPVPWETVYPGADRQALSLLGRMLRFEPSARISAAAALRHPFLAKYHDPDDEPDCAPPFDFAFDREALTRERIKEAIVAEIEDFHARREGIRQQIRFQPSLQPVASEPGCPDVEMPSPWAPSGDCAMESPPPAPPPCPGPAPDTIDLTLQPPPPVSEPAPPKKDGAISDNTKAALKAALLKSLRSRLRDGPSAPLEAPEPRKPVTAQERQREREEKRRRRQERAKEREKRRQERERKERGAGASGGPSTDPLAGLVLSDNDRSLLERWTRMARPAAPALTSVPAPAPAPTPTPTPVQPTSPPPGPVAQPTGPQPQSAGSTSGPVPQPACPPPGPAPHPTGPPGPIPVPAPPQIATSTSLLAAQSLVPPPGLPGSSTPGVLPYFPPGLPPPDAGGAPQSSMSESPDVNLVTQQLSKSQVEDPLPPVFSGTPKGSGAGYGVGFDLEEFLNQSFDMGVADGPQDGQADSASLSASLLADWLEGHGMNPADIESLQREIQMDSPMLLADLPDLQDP
# [14] = ICB984 medulloblastoma cell growth inhibition, synergistic combos for chromothripsis tumors, cisplatin or BGB combos (AID 1671451; call rule not given here;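 also: cells exposed for 96 hours before readout; 0% = vehicle DMSO and 100% = killing by high DMSO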); conditions: ICB984 medulloblastoma cells, drug combinations, stronger effect = higher value
# [15] = modulation of C. elegans fzo-1 (AID 1259413; call rule not given here;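 also: fzo-1 mutant C. elegans worms in liquid wells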); conditions: C. elegans fzo-1 modulator screen, mean read-out; stronger effect = higher value
# F380Y = test: modulators of BK channel variants, profiling panel, selectivity assay, cell-based, U2OS BacMam, thallium flux, beta subunits (AID 1259406;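 active = thallium flux through the channel raised or lowered by more than 3 SD from vehicle-only wells, actives on both sides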;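 also: initial slope of Thallos dye fluorescence rise after thallium is added; log ratio against the mean of 0.3% DMSO vehicle wells on the same plate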); conditions: at 30 µM
# F380Y/beta1 = test: as above; conditions: at 30 µM
# F380Y/beta2Delta = test: as above; conditions: at 30 µM
# [16] = measured here: epithelial PC-3E GFP cell survival
# [17] = measured here: mesenchymal TEM4-18 mCherry cell survival
compound,measurement,setting,value
Cc1nc2n(c(=O)c1CCN1CCC(C(=O)c3ccc(F)cc3)CC1)CCS2,nuclear beta-catenin stimulation,[1]; at 10 µM,0.2% (inactive)
same,nuclear beta-catenin stimulation,"[1]; stimulation, at 2 µM",-0.8%
same,insulin secretion stimulation,[2],0.2% (inactive)
same,viability decrease,[3],38% (inactive)
same,tube area decrease,[4],14.8% (inactive)
same,GLP1 secretion stimulation,[5],5.4% (inactive)
same,inhibition of viability,[6],67.6% (active)
same,viability decrease (inhibition),[7],29.6% (inactive)
same,viability decrease (inhibition),[8],33.5% (inactive)
CCCCCOc1ccc(C2SC(=O)NC2=O)cc1OCC (stereo unspecified),nuclear beta-catenin stimulation,[1]; at 10 µM,-0.1% (inactive)
same,nuclear beta-catenin stimulation,"[1]; stimulation, at 2 µM",11.7%
same,insulin secretion stimulation,[2],0.7% (inactive)
same,viability decrease,[3],46.8% (inactive)
same,tube area decrease,[4],5.8% (inactive)
same,GLP1 secretion stimulation,[5],3.7% (inactive)
same,inhibition of viability,[6],32.6% (inactive)
same,viability decrease (inhibition),[7],6.6% (inactive)
same,viability decrease (inhibition),[8],11.8% (inactive)
CCCCC(O)/C=C(C)/C=C/C=C/C(=O)N1CCCC1=O (stereo unspecified),nuclear beta-catenin stimulation,[1]; at 10 µM,-1% (inactive)
same,nuclear beta-catenin stimulation,"[1]; stimulation, at 2 µM",-0.4%
same,insulin secretion stimulation,[2],0.3% (inactive)
same,viability decrease,[3],1.6% (inactive)
same,tube area decrease,[4],17.5% (inactive)
same,GLP1 secretion stimulation,[5],1.3% (inactive)
same,inhibition of viability,[6],37.5% (inactive)
same,viability decrease (inhibition),[7],59.3% (active)
same,viability decrease (inhibition),[8],-19.2% (inactive)
CN1N=C(C(N)=O)CCC1=O,nuclear beta-catenin stimulation,[1]; at 10 µM,1.1% (inactive)
same,nuclear beta-catenin stimulation,"[1]; stimulation, at 2 µM",1.9%
same,insulin secretion stimulation,[2],1.05% (inactive)
same,viability decrease,[3],3.8% (inactive)
same,tube area decrease,[4],1.5% (inactive)
same,GLP1 secretion stimulation,[5],2.5% (inactive)
same,inhibition of viability,[6],15.3% (inactive)
same,viability decrease (inhibition),[7],-11.3% (inactive)
same,viability decrease (inhibition),[8],10.1% (inactive)
C/C=C(/C(=C/C)c1ccc(OC(C)=O)cc1)c1ccc(OC(C)=O)cc1,nuclear beta-catenin stimulation,[1]; at 10 µM,18.1% (inactive)
same,nuclear beta-catenin stimulation,"[1]; stimulation, at 2 µM",2.9%
same,insulin secretion stimulation,[2],1.65% (inactive)
same,viability decrease,[3],108% (active)
same,tube area decrease,[4],65.4% (active)
same,GLP1 secretion stimulation,[5],11.9% (inactive)
same,inhibition of viability,[6],108% (active)
same,viability decrease (inhibition),[7],129% (active)
same,viability decrease (inhibition),[8],97.2% (active)
CO/N=C(/C(=O)N[C@@H]1C(=O)N2C(C(=O)OCOC(=O)C(C)(C)C)=C(C)CS[C@H]12)c1csc(N)n1,nuclear beta-catenin stimulation,[1]; at 10 µM,1% (inactive)
same,nuclear beta-catenin stimulation,"[1]; stimulation, at 2 µM",-2%
same,insulin secretion stimulation,[2],5.9% (inactive)
same,viability decrease,[3],7.7% (inactive)
same,tube area decrease,[4],-11.2% (inactive)
same,GLP1 secretion stimulation,[5],-21% (inactive)
same,inhibition of viability,[6],0.6% (inactive)
same,viability decrease (inhibition),[7],15% (inactive)
same,viability decrease (inhibition),[8],-8.3% (inactive)
O=C(O)c1c(O)c(-c2ccccc2)nc2ccccc12,nuclear beta-catenin stimulation,[1]; at 10 µM,0.5% (inactive)
same,nuclear beta-catenin stimulation,"[1]; stimulation, at 2 µM",-0.8%
same,insulin secretion stimulation,[2],3% (inactive)
same,viability decrease,[3],66.1% (active)
same,tube area decrease,[4],2.6% (inactive)
same,GLP1 secretion stimulation,[5],-0.1% (inactive)
same,inhibition of viability,[6],39.2% (inactive)
same,viability decrease (inhibition),[7],107% (active)
same,viability decrease (inhibition),[8],39% (inactive)
CC(CSC(=O)c1ccccc1)C(=O)N1C[C@@H](Sc2ccccc2)C[C@H]1C(=O)O (stereo partly specified),nuclear beta-catenin stimulation,[1]; at 10 µM,-1% (inactive)
same,nuclear beta-catenin stimulation,"[1]; stimulation, at 2 µM",-0.2%
same,insulin secretion stimulation,[2],6.4% (inactive)
same,viability decrease,[3],-18.3% (inactive)
same,tube area decrease,[4],-27% (inactive)
same,GLP1 secretion stimulation,[5],-4% (inactive)
same,inhibition of viability,[6],6.5% (inactive)
same,viability decrease (inhibition),[7],47.6% (inactive)
same,viability decrease (inhibition),[8],27.7% (inactive)
O=C(O)Cc1cn(-c2ccccc2)nc1-c1ccc(Cl)cc1,nuclear beta-catenin stimulation,[1]; at 10 µM,8.7% (inactive)
same,nuclear beta-catenin stimulation,"[1]; stimulation, at 2 µM",1.2%
same,insulin secretion stimulation,[2],0.6% (inactive)
same,viability decrease,[3],20.4% (inactive)
same,tube area decrease,[4],-3.1% (inactive)
same,GLP1 secretion stimulation,[5],-0.7% (inactive)
same,inhibition of viability,[6],16.8% (inactive)
same,viability decrease (inhibition),[7],16.1% (active)
same,viability decrease (inhibition),[8],7.8% (inactive)
Cc1cc(=O)oc2cc(O[C@@H]3SC[C@@H](O)[C@H](O)[C@H]3O)ccc12,nuclear beta-catenin stimulation,[1]; at 10 µM,-0.2% (inactive)
same,nuclear beta-catenin stimulation,"[1]; stimulation, at 2 µM",-1.9%
same,insulin secretion stimulation,[2],1.1% (inactive)
same,viability decrease,[3],-1.3% (inactive)
same,tube area decrease,[4],13.6% (inactive)
same,GLP1 secretion stimulation,[5],3.6% (inactive)
same,inhibition of viability,[6],-1.1% (inactive)
same,viability decrease (inhibition),[7],-15.9% (inactive)
same,viability decrease (inhibition),[8],15.4% (inactive)
CCN(CC)CCCC(C)Nc1c2ccc(Cl)cc2nc2ccc(OC)cc12 (stereo unspecified),nuclear beta-catenin stimulation,[1]; at 10 µM,3.9% (inactive)
same,nuclear beta-catenin stimulation,"[1]; stimulation, at 2 µM",1.8%
same,insulin secretion stimulation,[2],84.6% (active)
same,viability decrease,[3],103% (active)
same,tube area decrease,[4],97.1% (active)
same,GLP1 secretion stimulation,[5],7.1% (inactive)
same,inhibition of viability,[6],102% (active)
same,viability decrease (inhibition),[7],122% (active)
same,viability decrease (inhibition),[8],97.7% (active)
same,inhibition,[9],1.31% (inactive)
same,red/green cell ratio (normalised),[10],1.37 (inactive)
same,normalised cell number,[10]; [16],0.76
same,normalised cell number,[10]; [17],1.04
same,z-score,"[11]; MELAS cybrid survival, CellTiter-Glo 48 h, stronger effect = higher value",0.298 and 1.99 (active) and 1.02
same,z-score,"[11]; Rieske KO mouse fibroblast survival, CellTiter-Glo 72 h",6.25 and 5.35 and 3.32
same,remaining NAD,[12],10 nM (inactive)
same,luciferase signal,[13],1610 AU (active)
same,inhibition,"[14]; BGB IC20 combo, at 0.005 µM",-4.02%
same,inhibition,"[14]; BGB IC40 combo, at 0.005 µM",16.5%
same,inhibition,"[14]; BGB IC40 combo, at 0.05 µM",90.3%
same,inhibition,[14]; at 0.5 µM,-2.08% (inactive)
same,inhibition,"[14]; cisplatin combo, at 0.05 µM",90%
same,inhibition,"[14]; cisplatin combo, at 0.5 µM",-4.11%
same,inhibition,"[14]; cisplatin combo, at 5 µM",-21.6%
same,inhibition,"[14]; measured here: 5 uM single agent, at 5 µM",1.6%
Oc1ccc(/C=C/c2cc(O)cc(O)c2)cc1,nuclear beta-catenin stimulation,[1]; at 10 µM,2.4% (inactive)
same,nuclear beta-catenin stimulation,"[1]; stimulation, at 2 µM",2.2%
same,insulin secretion stimulation,[2],0.1% (inactive)
same,viability decrease,[3],19% (inactive)
same,tube area decrease,[4],56.1% (active)
same,GLP1 secretion stimulation,[5],2.9% (inactive)
same,inhibition of viability,[6],65% (active)
same,viability decrease (inhibition),[7],75.5% (active)
same,viability decrease (inhibition),[8],35.3% (inactive)
same,inhibition,[9],0.743% (inactive)
same,mean signal,[15],256 (inactive)
same,red/green cell ratio (normalised),[10],1.06 (inactive)
same,normalised cell number,[10]; [16],0.97
same,normalised cell number,[10]; [17],1.04
same,luciferase signal,[13],84 AU (inactive)
same,log fold change Tl+ flux,F380Y,0.101 (inactive)
same,log fold change Tl+ flux,F380Y/beta1,0.199 (active)
same,log fold change Tl+ flux,F380Y/beta2Delta,0.155 (active)
CCN1/C(=C/C=C/c2sc3ccccc3[n+]2CC)Sc2ccccc21,nuclear beta-catenin stimulation,[1]; at 10 µM,1.2% (inactive)
same,nuclear beta-catenin stimulation,"[1]; stimulation, at 2 µM",7.5%
same,insulin secretion stimulation,[2],-0.5% (inactive)
same,viability decrease,[3],99.1% (active)
same,tube area decrease,[4],-349% (inactive)
same,GLP1 secretion stimulation,[5],-2.9% (inactive)
same,inhibition of viability,[6],98.8% (active)
same,viability decrease (inhibition),[7],103% (active)
same,viability decrease (inhibition),[8],102% (active)
CCCCCCCC[N+](C)(C)CCCCCCCC,nuclear beta-catenin stimulation,[1]; at 10 µM,-3.8% (inactive)
same,nuclear beta-catenin stimulation,"[1]; stimulation, at 2 µM",34.4%
same,insulin secretion stimulation,[2],-3% (inactive)
same,viability decrease,[3],99.5% (active)
same,tube area decrease,[4],108% (active)
same,GLP1 secretion stimulation,[5],-2.7% (inactive)
same,inhibition of viability,[6],99.6% (active)
same,viability decrease (inhibition),[7],102% (active)
same,viability decrease (inhibition),[8],101% (active)
